This note sets out measurements from PubChem BioAssay (Tox21).

The experiment addresses 5-hydroxytryptamine receptor 2A (Homo sapiens) (UniProt P28223). The experiment can be described thus: 5-hydroxytryptamine receptor 2A (HTR2A) small molecule antagonists, cell-based qHTS assay (AID 1963586). Further: nearly all actives have a fitted effect of over 45% in size. In short, it runs like this: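 CHO cells stably expressing human HTR2A were plated for 18 h at 37 C, then loaded with calcium dye for 1 h. Compounds were preincubated 5 min at room temperature before DOI (4 nM solution) was added. Kinetic fluorescence was read for 3 min.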
A general note: In qHTS, concentration-response curves come from the screen itself.

Inconclusive results are not listed. A call without a number means that no potency is given here. Active and inactive are the calls of the source. The call rests on the fitted dose curve.
Potency means the concentration at half of the fitted maximal effect.

Sequence of 5-hydroxytryptamine receptor 2A (Homo sapiens) (P28223 whole entry, looked up): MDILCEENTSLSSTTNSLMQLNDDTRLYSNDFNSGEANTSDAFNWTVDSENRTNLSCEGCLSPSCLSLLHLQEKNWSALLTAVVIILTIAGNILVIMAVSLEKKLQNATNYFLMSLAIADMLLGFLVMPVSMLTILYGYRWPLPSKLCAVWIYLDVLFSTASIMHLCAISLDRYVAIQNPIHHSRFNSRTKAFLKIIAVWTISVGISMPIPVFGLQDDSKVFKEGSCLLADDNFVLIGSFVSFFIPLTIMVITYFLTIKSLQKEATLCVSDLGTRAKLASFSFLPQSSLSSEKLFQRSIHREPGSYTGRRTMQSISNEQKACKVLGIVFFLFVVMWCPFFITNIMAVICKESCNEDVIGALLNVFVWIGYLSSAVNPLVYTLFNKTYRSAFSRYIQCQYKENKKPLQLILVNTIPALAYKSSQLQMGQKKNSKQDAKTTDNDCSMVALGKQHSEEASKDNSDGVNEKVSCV

In the case of `CC1CCCCC1`, the Potency result was “inactive”.
The value for `Cl[Si](Cl)(c1ccccc1)c1ccccc1` was “inactive”; that for `CC(N)C(=O)OC(C)(C)Cc1ccc(Cl)cc1` (stereo not drawn) was “inactive”.
The value for `Clc1nnc(Cl)c2ccccc12` was “inactive”; that for `CCCCCCCCCCCCSC` was “inactive”.
The value for `CCCCCCCC/C=C\CCCCCCCCCCCC(=O)O` was “inactive”; that for `COc1cc(C(=O)NCCCCCC(=O)O)cc(OC)c1OC` was “inactive”; that for `CCC1CO1` (stereo not drawn) was “inactive”.
As for `O=C1CCCCCCCCCCC(=O)OCCO1`, the Potency entry is “inactive”.
To `O=C(CCC1CCN(Cc2ccccc2)CC1)c1ccc2c(c1)NCCCC2` belongs 2590 nM (active); to `CC(=O)Nc1cc(S(=O)(=O)O)cc2cc(S(=O)(=O)O)c(N=Nc3ccccc3)c(O)c12`, “inactive”; to `CCCCCCCC(C)=O`, “inactive”.
As to `CCC(C)N(C)C(=O)c1cc2ccccc2c(-c2ccccc2Cl)n1` (stereo not drawn), the Potency entry is “inactive”.
To `CCCCC(CC)CN` (stereo not drawn) belongs “inactive”; to `CC(=O)c1c(C)cc(C(C)(C)C)cc1C`, “inactive”; to `COc1ccc2[nH]c(S(=O)Cc3ncc(C)c(OC)c3C)nc2n1` (stereo not drawn), “inactive”.
To `CC(CC(C)(C)C)CC(C)(C)CC(C)(C)C` (stereo not drawn) belongs “inactive”; to `C=CCOC(=O)/C=C\C(=O)OCC=C`, “inactive”; to `CCCCCCCCN`, “inactive”.
To `COc1ccc(-n2nc(CCC(=O)N(C)O)cc2-c2ccc(Cl)cc2)cc1` belongs “inactive”.
As for `CCCCCCCCCC[N+](C)(C)[O-]`, the Potency result is “inactive”.
The value for `CC1(C)S[C@@H]2[C@H](N=CN3CCCCCC3)C(=O)N2[C@H]1C(=O)O` was “inactive”; that for `CCCCCCCCC=O` was “inactive”; that for `CCCCCCC/C=C/C=O` was “inactive”.
The value for `C[C@@H]1CN(CCCn2c3ccccc3c3ccccc32)C[C@H](C)N1` was “inactive”; that for `Nc1ccc(C(=O)N2CC3CC(CN(Cc4ccccc4)C3)C2)cc1` was “inactive”; that for `O=C(O)c1cccc(C(=O)O)c1C(=O)O` was “inactive”.
The value for `CCCCCCOC(=O)CCC` was “inactive”; that for `CSc1nc(NC2CC2)nc(NC(C)(C)C)n1` was “inactive”.
In the case of `COc1c(Br)cc(Br)c(C)c1Br`, the Potency result is “inactive”.
The value for `CCCCCCCCc1ccc(S(=O)(=O)O)cc1` was “inactive”; that for `CCC1(C)C(=O)N(Cl)C(=O)N1Cl` (stereo not drawn) was “inactive”; that for `NC(CS)C(=O)O` (stereo not drawn) was “inactive”.
